Experimental data taken from PubChem BioAssay (Tox21).
Records with an inconclusive call do not appear. Calls of active or inactive are those of the source. The call rests on the fitted dose curve; in most records, active means well fitted inhibition curve with a large enough effect in the repeat runs; inconclusive means weak or mixed curves; inactive means no such curve, though single readings can be large or run the other way.

Target: Cytochrome P450 2C9 (Homo sapiens) (UniProt P11712)
Assay: Cytochrome P450 Family 2 Subfamily C Member 9 (CYP2C9) small molecule antagonists: luciferase reporter qHTS assay (AID 1671198); further: nearly all actives have a fitted effect of over 50% in size
Details: P450-Glo CYP2C9 enzyme assay, luciferin luminescence; series mostly up to 115 µM; activity change, negative = inhibition: at the top concentration
Text: U.S. Tox21 Program National Center for Advancing Translational Sciences [NCATS] U.S. Environmental Protection Agency [EPA] National Institutes of Environmental Health Sciences [NIEHS] National Toxicology Program [NTP] U.S. Food and Drug Administration [FDA] Tox21 Assay Overview: Cytochrome P450 (CYP) enzymes are membrane-bound hemeproteins that play a key role in metabolism of drugs and xenobiotics. Evaluation of the effect of chemicals on CYP isozymes is useful to minimize the adverse drug reactions and toxicities in drug development process. Tox21 chemicals were tested for their effect on CYP enzyme activities by using P450-Glo (TM) screening systems (Promega Corporation, Madison, WI). These systems provide a luminescent method containing proluciferin substrates and are converted to luciferin products by CYP isozymes. The luciferin products formed are detected with a luciferin detection reagent, and the amount of light produced is proportional to CYP activity. P450-Glo (TM) CYP2C9 screening system (Catalog. No. V9790) was used to detect the compounds that interfere in CYP2C9 activity.
Tox21 Assay Protocol Summary: Two ul of enzyme-substrate mix was dispensed into medium binding white/solid 1536-well plates (Greiner Bio-One North America Inc., Monroe, NC) using a BioRaptr Flying Reagent Dispenser (FRD, Beckman Coulter, Brea, CA). […] The assay plates were incubated at room temperature for 10 min. Then 2 ul of NADPH regeneration solution was added to each well of the assay plates using an FRD and incubated at 37C for 1 h. The reaction was stopped by adding 4 ul of detection reagent using an FRD and after 20 min incubation at room temperature the luminescence signal was measured using a ViewLux plate reader (Perkin Elmer, Shelton, CT). Data were expressed as relative luminescence units.
On the % scale 0 is the no-effect control and ±100 the full control effect; potency means the concentration at half of the fitted maximal effect.

Chain of Cytochrome P450 2C9 (Homo sapiens) (P11712 whole entry, looked up): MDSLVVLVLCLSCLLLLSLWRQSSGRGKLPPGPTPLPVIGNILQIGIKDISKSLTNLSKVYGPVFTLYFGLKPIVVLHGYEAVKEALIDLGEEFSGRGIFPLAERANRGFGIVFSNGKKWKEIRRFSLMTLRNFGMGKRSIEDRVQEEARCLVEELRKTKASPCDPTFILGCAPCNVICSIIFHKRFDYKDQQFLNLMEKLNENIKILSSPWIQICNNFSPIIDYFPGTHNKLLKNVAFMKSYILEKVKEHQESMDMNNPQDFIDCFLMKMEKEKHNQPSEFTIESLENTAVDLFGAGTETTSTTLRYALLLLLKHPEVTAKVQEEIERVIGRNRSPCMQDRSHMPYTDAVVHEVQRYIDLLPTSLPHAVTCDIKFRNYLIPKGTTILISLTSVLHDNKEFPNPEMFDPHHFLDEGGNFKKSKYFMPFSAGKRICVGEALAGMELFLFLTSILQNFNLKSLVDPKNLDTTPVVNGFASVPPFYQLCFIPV

Structure (SMILES) | activity change, negative = inhibition | Potency
O=S(=O)(Cl)c1ccccc1 | -5.99% (inactive) | 
COC(=O)C(C)N(C(=O)Cc1ccccc1)c1c(C)cccc1C (stereo not given) |  | 22.4 µM (active)
Nc1nc(N)nc(N)n1 | -2.47% (inactive) | 
C[C@H]1CNCCc2ccc(Cl)cc21 | 8.02% [at 53 µM] (inactive) | 
C=CC(=O)OCCCCO | -11% (inactive) | 
COc1ccc(-c2ccccc2)cc1NNC(=O)OC(C)C |  | 2.62 µM (active)
O=C(O)C(F)(F)C(F)(F)C(F)(F)C(F)(F)C(F)(F)C(F)(F)C(F)(F)C(F)(F)C(F)(F)F |  | 2.83 µM (active)
Cn1cc[n+](C)c1 (tested in a mixture with another compound) | -15% (inactive) | 
CCCCCCCCCC(=O)O[C@H]1CC[C@H]2[C@@H]3CCC4=CC(=O)CC[C@@H]4[C@H]3CC[C@]12C |  | 15.5 µM (active)
Cc1cc(=O)[nH]o1 |  | 110 µM (active)
C=C(C#N)CCC#N | 1.23% (inactive) | 
O=S(=O)(O)C(F)(F)C(F)(F)C(F)(F)C(F)(F)F |  | 17.9 µM (active)
Cl/C=C\Cl | 6% (inactive) | 
CCCCCCCCCCOC(=O)c1ccccc1C(=O)OCCCCCCCCCC | -12% (inactive) | 
Cc1c(F)c(F)c(COC(=O)C2C(/C=C(\Cl)C(F)(F)F)C2(C)C)c(F)c1F (stereo not given) |  | 22.4 µM (active)
CC(C)(C)c1cc([N+](=O)[O-])cc([N+](=O)[O-])c1O |  | 17.8 µM (active)
C=CC(C)=O | -16.7% (inactive) | 
COc1nn(C(=O)NS(=O)(=O)c2ccccc2OC(F)(F)F)c(=O)n1C |  | 32.5 µM (active)
NC(=O)CI |  | 63.8 µM (active)
COC(=O)C(Br)CBr (stereo not given) | -13.9% (inactive) | 

Structure (SMILES) | activity change, negative = inhibition | Potency
CC(=O)CCC(C)=O | 1.26% (inactive) | 
CCc1ccc(C(=O)NN(C(=O)c2cc(C)cc(C)c2)C(C)(C)C)cc1 |  | 11.2 µM (active)
COP(=S)(OC)Oc1cc(Cl)c(I)cc1Cl |  | 3.99 µM (active)
CCC(Br)(CC)C(=O)NC(N)=O | -13% (inactive) | 
CNC(C)Cc1ccccc1OC (stereo not given) | 8.02% [at 53 µM] (inactive) | 
CO/N=C(/C(=O)OC)c1ccccc1COc1ccccc1C |  | 28.3 µM (active)
CC(=O)C(C)(C)C | -0.26% (inactive) | 
ClCc1cccc(Cl)c1 | -3.2% [at 53 µM] (inactive) | 
NS(=O)(=O)C(F)(F)C(F)(F)C(F)(F)C(F)(F)C(F)(F)C(F)(F)C(F)(F)C(F)(F)F |  | 0.633 µM (active)
C=CC(=O)OCC(C)O (stereo not given) | 3.39% (inactive) | 
CCCCCCC#N | -8.02% (inactive) | 
c1ccoc1 | 6.27% (inactive) | 
COc1cc(CC(C)N)cc2c1OCO2 (stereo not given) | -1.51% (inactive) | 
O=C1C(Cl)C(CCl)CN1c1cccc(C(F)(F)F)c1 (stereo not given) | 37.1% (inactive) | 
c1ccc(C2CC2)c(OCC2=NCCN2)c1 | 4.47% [at 53 µM] (inactive) | 
N#Cc1ccc(Cl)cc1 | -13% (inactive) | 
[CH3][Sn]([CH3])([Cl])[Cl] |  | inactive
O=C(O)C1(c2ccc3c(c2)OC[C@H](Cc2ccc(-c4ccccc4)cc2)[C@H]3O)CCCC1 |  | 71 µM (active)
O=C1CN=C(c2ccccc2)c2cc(Cl)ccc2N1CC1CC1 |  | 26.4 µM (active)
Cc1ccccc1CCl | -0.721% (inactive) | 
